Potency data for 9 molecules are collected here from PubChem BioAssay (NCATS).

Test [1] is described as follows: qHTS of pediatric cancer cell lines to identify multiple opportunities for drug repurposing: Primary screen for Saos-2 cells (AID 1347097). Note: potency is the fitted concentration of half-maximal effect; nearly all actives have a fitted effect of over 40% in size. In short, it runs like this:
(§1)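 Cells seeded at 500-1,000 cells/well in growth media, rested 5 hours at 37 degrees C, 5% CO2, then dosed; MIPE compounds at 11-point (from 0.78 nM) and NPC at 8-point (from 0.59 nM) final concentrations. Viability by CellTiter-Glo luminescence after 48 hours.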

A short description of test [2]: qHTS of pediatric cancer cell lines to identify multiple opportunities for drug repurposing: Primary screen for NB1643 cells (AID 1347099). Note: nearly all actives have a fitted effect of over 50% in size. Note: potency is the fitted concentration of half-maximal effect. In short, it runs like this:
as §1
Background: Quantitative high-throughput screening tests each substance at several concentrations.

Test [3] can be described thus: qHTS of pediatric cancer cell lines to identify multiple opportunities for drug repurposing: Primary screen for LAN-5 cells (AID 1347100). Note: potency is the fitted concentration of half-maximal effect. A digest of the protocol: (§2)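 Cells (500-1,000/well) in growth media were settled 5 h at 37 degrees C, then given compounds for 48 h. Viability was read as CellTiter-Glo luminescence. Primary runs used MIPE at 11 points (0.78 nM-46 µM) and NPC at 8 points (0.59 nM-46 µM); follow-ups used 11 points.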

The nature of test [4]: qHTS of pediatric cancer cell lines to identify multiple opportunities for drug repurposing: Primary screen for Rh18 cells (AID 1347102). Note: nearly all actives have a fitted effect of over 65% in size. Note: potency is the fitted concentration of half-maximal effect. In short, it runs like this:
as §2

Test [5] in a line: qHTS of pediatric cancer cell lines to identify multiple opportunities for drug repurposing: Primary screen for RD cells (AID 1347104). Note: nearly all actives have a fitted effect of over 55% in size. Note: potency is the fitted concentration of half-maximal effect. In short, it runs like this:
as §1

Test [6] can be described thus: qHTS of pediatric cancer cell lines to identify multiple opportunities for drug repurposing: Primary screen for control Hh wild type fibroblast cells (AID 1347106).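 Note: series mostly up to about 46 µM; a drop in luminescence marks cytotoxicity and a rise apparent proliferation; nearly all actives have a fitted effect of over 55% in size.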 A digest of the protocol:
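Viability after 48 h compound treatment at 37C, 500-1,000 cells/well, read as ATP luminescence with CellTiter-Glo. Primary screens used 11-point (MIPE, 0.78 nM-46 µM) or 8-point (NPC, 0.59 nM-46 µM) final concentrations; follow-up screens used 11-point dilutions.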

A short description of test [7]: qHTS of pediatric cancer cell lines to identify multiple opportunities for drug repurposing: Primary screen for Rh30 cells (AID 1347107). Note: nearly all actives have a fitted effect of over 75% in size. Note: potency is the fitted concentration of half-maximal effect. A digest of the protocol:
as §2

Test [8] can be described thus: qHTS of pediatric cancer cell lines to identify multiple opportunities for drug repurposing: Primary screen for SK-N-SH cells (AID 1347098). Note: nearly all actives have a fitted effect of over 65% in size. Note: potency is the fitted concentration of half-maximal effect. A digest of the protocol:
(§3)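 Cells (500-1,000/well) rested 5 h, then received compounds for 48 h; metabolically active cells were measured by CellTiter-Glo luminescence. Final concentrations spanned up to 46 µM (MIPE, 11-point) or 0.59 nM-46 µM (NPC, 8-point) in primary screens, 11-point in follow-ups.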

A short description of test [9]: qHTS of pediatric cancer cell lines to identify multiple opportunities for drug repurposing: Primary screen for OHS-50 cells (AID 1347103). Note: potency is the fitted concentration of half-maximal effect; nearly all actives have a fitted effect of over 40% in size. In short, it runs like this: as §3
Test [10] can be described thus: qHTS of pediatric cancer cell lines to identify multiple opportunities for drug repurposing: Primary screen for MG 63 (6-TG R) cells (AID 1347105). Note: nearly all actives have a fitted effect of over 50% in size. Note: potency is the fitted concentration of half-maximal effect. In short, it runs like this: as §1
Test [11] can be described thus: qHTS of pediatric cancer cell lines to identify multiple opportunities for drug repurposing: Primary screen for U-2 OS cells (AID 1347096). Note: nearly all actives have a fitted effect of over 50% in size. In short, it runs like this:
as §2

Test [12] in a line: qHTS of pediatric cancer cell lines to identify multiple opportunities for drug repurposing: Primary screen for Rh41 cells (AID 1347108). Note: nearly all actives have a fitted effect of over 70% in size. Note: potency is the fitted concentration of half-maximal effect. In short, it runs like this: as §1
Test [13] is described as follows: qHTS of pediatric cancer cell lines to identify multiple opportunities for drug repurposing: Confirmatory screen for A673 cells (AID 1347110).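 Note: potency is the fitted concentration of half-maximal effect; cells exposed to compound for 48 h before the viability read; nearly all actives have a fitted effect of over 65% in size.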 A digest of the protocol:
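Viability was read as ATP luminescence (CellTiter-Glo) after 48 h of compound exposure at 37 C in A673 cells seeded at 500-1,000/well. Titrations reached 46 uM final, with 11 points in the confirmatory screen. Concentration-response curves were fitted directly.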

Test [14] is described as follows: qHTS of pediatric cancer cell lines to identify multiple opportunities for drug repurposing: Confirmatory screen for SK-N-MC cells (AID 1347111).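 Note: potency is the fitted concentration of half-maximal effect; cells exposed to compound for 48 h before the readout; nearly all actives have a fitted effect of over 70% in size.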 In short, it runs like this: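 Metabolically active cells were quantified by ATP-dependent luminescence (CellTiter-Glo, 15 min at room temperature) following 48 h treatment. Cells had been plated at 500-1,000 per well and settled for 5 h beforehand.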

The nature of test [15]: qHTS of pediatric cancer cell lines to identify multiple opportunities for drug repurposing: Confirmatory screen for BT-12 cells (AID 1347112). Note: potency is the fitted concentration of half-maximal effect; nearly all actives have a fitted effect of over 55% in size. A digest of the protocol:
as §2

Test [16] in a line: qHTS of pediatric cancer cell lines to identify multiple opportunities for drug repurposing: Primary screen for BT-12 cells (AID 1347101). Note: potency is the fitted concentration of half-maximal effect; nearly all actives have a fitted effect of over 25% in size. In short, it runs like this: as §3
Test [17] is described as follows: qHTS of pediatric cancer cell lines to identify multiple opportunities for drug repurposing: Confirmatory screen for NB1643 cells (AID 1347109). Note: nearly all actives have a fitted effect of over 45% in size. In short, it runs like this: as §2

Each structure is given as a SMILES string. Records with an inconclusive call do not appear. Activity calls are given as the source filed them. Calls come from the whole dose curve; as a rule, active = well fitted curve in the direction sought with a large enough effect; inconclusive = small, poorly fitted or top-dose-only effect, or another doubt; inactive = no such curve, though single readings can be large; an effect the other way counts as inactive or inconclusive.

For the molecule `O=C(O)C=Cc1ccc(O)c(O)c1`, the Potency in test [1] was 23.5 µM (active); in test [2] it was 20.9 µM (active); in [3], 3.72 µM (active); in test [5], 33.2 µM (active); in test [7] it was 23.5 µM (active). Besides, the Potency result in [4] and in test [6] was “inactive” in each case.
For `Cc1ccc(F)c(NC(=O)Nc2ccc(-c3cccc4[nH]nc(N)c34)cc2)c1`, the figures for the Potency in test [1], in test [8] and in test [9] were 18.7 µM (active), 24.1 µM (active) and 27.3 µM (active), respectively. For the same molecule, the Potency entry in test [10], in test [6] and in [7] was “inactive” in each case.
Turning to `N#CC1(c2ccc(NC(=O)c3cccnc3NCc3ccncc3)cc2)CCCC1`, the Potency entry in test [11], in [8], in [2], in [3], in [4] and in test [5] was “inactive” in each case. Also, the Potency result in test [10], in test [6], in [7] and in test [12] was “inactive” in each case.
On to `O=C(Nc1ccccc1Br)N[C@@H]1CCN(c2ccc(C(F)(F)F)cn2)C1`, for which the Potency result in [11], in test [4] and in test [6] was “inactive” throughout. In addition, the Potency in [1] was 18.7 µM (active).
In the case of `O=C(NCc1ccncc1)C12C[C@H]3C[C@@H](C1)CC(c1ccc(Cl)cc1)(C3)C2`, the Potency was 11.8 µM (active) in test [1]; 19.3 µM (active) in [9]; 10.5 µM (active) in [5]; 23.5 µM (active) in test [12]; 9.27 µM (active) in test [13]; 9.27 µM (active) in [14]. For the same molecule, the Potency in [15] is 26.1 µM (active). The Potency entry in test [4] and in [6] was “inactive” each time.
As for `COc1cccc2c1CCCC2CCCN1CCN(C2CCCCC2)CC1` (stereo not given), the Potency entry in test [11], in test [10] and in [6] was “inactive” throughout. The Potency in [3] was 26.4 µM (active); in test [16], 24.3 µM (active); in [9], 19.3 µM (active); in test [5], 26.4 µM (active).
Regarding `CO[C@H]1C[C@@H]2CC[C@@H](C)[C@@](O)(O2)C(=O)C(=O)N2CCCC[C@@H]2C(=O)O[C@H]([C@H](C)C[C@@H]2CC[C@H](OP(C)(C)=O)[C@H](OC)C2)CC(=O)[C@H](C)C=C(C)[C@@H](O)[C@@H](OC)C(=O)[C@H](C)C[C@H](C)C=CC=CC=C1C`, the Potency entry in test [11], in test [8], in test [2], in test [5], in test [10] and in test [6] was “inactive” throughout. For the same molecule, the Potency result in [7] and in test [17] was “inactive” in each case. Also, the Potency in test [16] was 27.3 µM (active); in test [14], 11.7 µM (active).
Consider `Cc1c(O)cccc1C(=O)N[C@@H](CSc1ccccc1)[C@H](O)CN1C[C@H]2CCCC[C@@H]2C[C@@H]1C(=O)NC(C)(C)C`, for which the Potency in test [1] is 26.4 µM (active); in test [4], 18.7 µM (active); in test [9] it was 24.3 µM (active); in test [5], 26.4 µM (active); in test [10], 18.7 µM (active). In test [6], the Potency entry is “inactive”.
As for `CC(C)[C@H](CO)Nc1nc(Nc2ccc(C(=O)O)c(Cl)c2)c2ncn(C(C)C)c2n1`, the Potency result in test [11], in [4], in test [10], in [6] and in [7] was “inactive” in each case. For the same molecule, the Potency in [1] is 18.7 µM (active).
